Assay results reported in the supplement of paper PMC7411640.
Structures can show the parent of a compound that is named as a salt.

System: MDA-MB-468
Assay: phospho-S6 immunofluorescence (DAPI-normalised), per-plate z-score; higher = higher phospho-S6 signal (less pathway suppression)
Settings: 24 h
Protocol: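 GPCR-targeted compound library (MedChemExpress HY-L006) tested on MDA-MB-468 PTEN-null TNBC cells in 384-well plates at 0.1, 1 or 10 uM, combined with vehicle, GDC0941 450 nM or lapatinib 1 uM, for 24 h. Phospho-S6 (S240/244) immunofluorescence normalised to DAPI and expressed as a per-plate z-score; values are the mean of biological triplicates.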

SMILES | phospho-S6 immunofluorescence (z-score) (co-treatment: GDC0941 450 nM) | phospho-S6 immunofluorescence (z-score) (co-treatment: lapatinib 1 uM) | phospho-S6 immunofluorescence (z-score) (co-treatment: vehicle)
CC(=O)OCC(=O)[C@@]1(O)CC[C@H]2[C@@H]3CCC4=CC(=O)CC[C@]4(C)[C@H]3C(=O)C[C@@]21C [Cortisone (acetate)] (compound 10 µM) | 0.51 | 1.06 | 0.93
CC(=O)OCC(=O)[C@@]12OC(C)(C)O[C@@H]1C[C@H]1[C@@H]3C[C@H](F)C4=CC(=O)C=C[C@]4(C)[C@@]3(F)[C@@H](O)C[C@@]12C [Fluocinonide] (compound 10 µM) | -0.28 | 0.59 | 0.62
C[C@H](Nc1cc(NS(=O)(=O)N2CCC2)nc(SCc2cccc(F)c2F)n1)[C@@H](O)CO (compound 10 µM) | -1.17 | -0.3 | -0.77
COCCOc1ccc(N2CCN(CCn3ncc4c3nc(N)n3nc(-c5ccco5)nc43)CC2)cc1 [Preladenant] (compound 10 µM) | -0.66 | 0.79 | 0.97
O=C(CCCN1CCN(c2ccccn2)CC1)c1ccc(F)cc1 [Azaperone] (compound 10 µM) | 0.08 | 0.77 | 0.8
N=C(N)NC(=O)Cc1c(Cl)cccc1Cl [Guanfacine (hydrochloride)] (compound 10 µM) | 0.64 | 0.23 | 0.38
CC(=O)Oc1cc(C(C)C)c(OCCN(C)C)cc1C [Moxisylyte (hydrochloride)] (compound 10 µM) | 0.49 | -0.11 | -1.23
CCNC(=O)[C@@H]1CCCN1C(=O)[C@H](CCCN=C(N)N)NC(=O)[C@H](CC(C)C)NC(=O)[C@@H](C)NC(=O)[C@H](Cc1ccc(O)cc1)NC(=O)[C@H](CO)NC(=O)[C@H](Cc1c[nH]c2ccccc12)NC(=O)[C@H](Cc1cnc[nH]1)NC(=O)[C@@H]1CCC(=O)N1 [Alarelin (Acetate)] (compound 10 µM) | 0.86 | -0.01 | 1
CN(C)N(C)C(=O)[C@@]1(Cc2ccccc2)CCCN(C(=O)[C@@H](Cc2c[nH]c3ccccc23)NC(=O)C(C)(C)N)C1 [Anamorelin] (compound 10 µM) | -0.16 | -2.31 | 0.4
Cc1nc2ccc(NC(=O)Nc3ccnc4cccnc34)cc2o1 (compound 10 µM) | 0.6 | -1.8 | 0.79
CC(C)NCC(O)COc1ccc(CCOCC2CC2)cc1 (centres undefined) [Betaxolol (hydrochloride)] (compound 10 µM) | 0.79 | 0.07 | 0.74
CC(C)NCC(O)c1ccc(NS(C)(=O)=O)cc1 (centres undefined) [Sotalol (hydrochloride)] (compound 10 µM) | 1.31 | 1.24 | 0.37
CCc1cc(/C(C)=N/OCc2ccc(C3CCCCC3)c(C(F)(F)F)c2)ccc1CN1CC(C(=O)O)C1 [Siponimod] (compound 10 µM) | -0.49 | 0.38 | 0.15
